# Activity calls are given as the source filed them. Calls follow the shape of the dose curve; as a rule, active = well fitted curve in the direction sought with a large enough effect; inconclusive = small, poorly fitted or top-dose-only effect, or another doubt; inactive = no such curve, though single readings can be large; an effect the other way counts as inactive or inconclusive.
# Tests used:
# [1] = target: Alpha-galactosidase A (Homo sapiens) (UniProt P06280); test: Counterscreen for Glucocerebrosidase Inhibitors: qHTS Assay for Human alpha-Galactosidase at pH 4.5 (AID 992); conditions: purified enzyme, fluorogenic substrate; series mostly up to 76.9 µM
# Method in brief: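 Concentration-response curves (0.7 nM to 77 uM final) were modeled with the Hill equation to give AC50. Reactions: 2 nM enzyme, 80 uM fluorogenic alpha-galactoside, pH 4.5 citric acid buffer, 20 min, room temperature.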
# [2] = target: alpha-glucosidase (Oryza sativa, rice) (UniProt Q653V4); test: Counterscreen for Glucocerebrosidase Inhibitors: qHTS Assay for Rice alpha-Glucosidase at pH 5.0 (AID 997); conditions: rice alpha-glucosidase enzyme activity; series mostly up to 76.9 µM
# Method in brief: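 Rice alpha-glucosidase (4 nM final) with 400 uM 4-methylumbelliferyl-alpha-D-glucopyranoside in citrate buffer pH 5.0, 20 min at room temperature, stopped at pH 10; fluorescence 365/440 nm, compounds 0.7 nM–77 uM, AC50 from Hill fits.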
# Alpha-galactosidase A (Homo sapiens), sequence (P06280 whole entry, looked up): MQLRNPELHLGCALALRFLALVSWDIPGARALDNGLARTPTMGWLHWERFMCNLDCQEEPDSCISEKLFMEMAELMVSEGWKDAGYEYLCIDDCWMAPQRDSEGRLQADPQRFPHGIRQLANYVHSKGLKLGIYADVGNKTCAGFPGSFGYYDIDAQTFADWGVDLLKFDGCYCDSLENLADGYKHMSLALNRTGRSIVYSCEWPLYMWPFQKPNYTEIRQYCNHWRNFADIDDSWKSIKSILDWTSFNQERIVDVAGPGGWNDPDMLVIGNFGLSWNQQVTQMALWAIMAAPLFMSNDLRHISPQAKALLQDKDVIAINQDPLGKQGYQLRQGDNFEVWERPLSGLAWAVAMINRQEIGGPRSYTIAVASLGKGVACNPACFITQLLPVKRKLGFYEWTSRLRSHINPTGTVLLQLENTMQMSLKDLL
SMILES,outcome [1],outcome [2]
Fc1ccc([C@@H]2CCNC[C@H]2COc2ccc3c(c2)OCO3)cc1,inactive,inactive
Cc1ccc(C(=O)Nc2ccc(S(=O)(=O)O)c3cc(S(=O)(=O)O)cc(S(=O)(=O)O)c23)cc1NC(=O)c1cccc(NC(=O)Nc2cccc(C(=O)Nc3cc(C(=O)Nc4ccc(S(=O)(=O)O)c5cc(S(=O)(=O)O)cc(S(=O)(=O)O)c45)ccc3C)c2)c1,inactive,inactive
Clc1ccc2c(c1)C(N1CCNCC1)=Nc1ccccc1O2,inactive,inactive
O=C1N(c2ccccc2)c2ccccc2C1(Cc1ccncc1)Cc1ccncc1,inactive,inactive
O=C1c2c(O)ccc(O)c2C(=O)c2c(NCCNCCO)ccc(NCCNCCO)c21,inactive,inactive
Cc1cnc(C(=O)NCCc2ccc(S(=O)(=O)NC(=O)NC3CCCCC3)cc2)cn1,inactive,inactive
CS(=O)(=O)Nc1ccc([N+](=O)[O-])cc1Oc1ccccc1,inactive,inactive
O=c1c(O)c(-c2ccc(O)c(O)c2)oc2cc(O)cc(O)c12,inactive,inactive
Cc1cc(C(C)(C)C)c(O)c(C)c1CC1=NCCN1,inactive,inactive
CC(C)Cc1ccc(C(C)C(=O)O)cc1 (stereo unspecified),inactive,inactive
O=C(C1CCCCC1)N1CC(=O)N2CCc3ccccc3C2C1 (stereo unspecified),inactive,inactive
O=C(Nc1ccc([N+](=O)[O-])cc1Cl)c1cc(Cl)ccc1O,inactive,inactive
CCOC(=O)c1ncn2c1CN(C)C(=O)c1cc(F)ccc1-2,inactive,inactive
O=C(c1ccc(F)cc1)C1CCN(CCn2c(=O)[nH]c3ccccc3c2=O)CC1,inactive,inactive
COC(=O)Nc1nc2ccc(C(=O)c3cccs3)cc2[nH]1,inactive,inactive
CCCCc1oc2ccccc2c1C(=O)c1cc(I)c(OCCN(CC)CC)c(I)c1,inactive,inactive
NCCc1cnc[nH]1,inactive,inactive
CN1CCN(CCCN2c3ccccc3Sc3ccc(Cl)cc32)CC1,inactive,inactive
